The whole screen tested about 16,000 compounds, of which about 5,100 (32%) were called active. Inconclusive results (about 25%) are left out. Calls follow the shape of the dose curve; as a rule, active = well fitted curve in the direction sought with a large enough effect; inconclusive = small, poorly fitted or top-dose-only effect, or effect the other way; inactive = no such curve, though single readings can be large or run the other way. The list shows a part of the results. Square brackets hold non-standard residues; d marks the D form. Peptide text beside a SMILES is read from it. * marks the point of attachment. Cbz = O=C(OCc1ccccc1)*
These molecules were tested against Cytochrome P450 3A4 (Homo sapiens) (UniProt P08684) (assay: Cytochrome panel assay with activity outcomes). Details: recombinant CYP, pro-luciferin dealkylation, luminescence, p450-cyp3a4; series mostly up to 57.1 µM.
% is scaled to controls: 0 for no effect and ±100 for the full control effect.

Cytochrome P450 3A4 (Homo sapiens), sequence (P08684 whole entry, looked up): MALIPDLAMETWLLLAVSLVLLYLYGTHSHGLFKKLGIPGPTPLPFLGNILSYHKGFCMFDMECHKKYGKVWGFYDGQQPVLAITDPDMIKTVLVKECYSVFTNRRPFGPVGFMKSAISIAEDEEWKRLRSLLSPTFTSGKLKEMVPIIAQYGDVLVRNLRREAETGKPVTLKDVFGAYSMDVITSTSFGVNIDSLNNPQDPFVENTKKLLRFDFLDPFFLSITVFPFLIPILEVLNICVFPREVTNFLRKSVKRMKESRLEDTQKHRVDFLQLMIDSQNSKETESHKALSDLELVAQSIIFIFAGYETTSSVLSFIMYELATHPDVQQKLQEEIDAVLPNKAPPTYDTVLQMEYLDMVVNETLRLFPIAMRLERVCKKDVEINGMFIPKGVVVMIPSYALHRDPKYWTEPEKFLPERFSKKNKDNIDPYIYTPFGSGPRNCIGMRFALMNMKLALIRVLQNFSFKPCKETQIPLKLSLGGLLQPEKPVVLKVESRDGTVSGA

| SMILES | AC50 | activity, negative = inhibition |
| --- | --- | --- |
| COCC(=O)N1CCC2(CCCN(C(=O)Nc3ccccc3)C2)CC1 | inactive | – |
| CC(=O)Nc1sc2c(c1CN1CCN(C)CC1)CCCC2 | inactive | – |
| O=C(O)C(Cl)(c1ccccc1)c1ccccc1 | – | -5.68% [at 11.4 µM] (inactive) |
| CN(C)Cc1cc(C(C)(C)C)ccc1-c1ccc(C(C)(C)C)cc1CN(C)C | – | 5.04% [at 11.4 µM] (inactive) |
| CO[C@@H]1/C=C\O[C@@]2(C)Oc3c(C)c(O)c4c(c3C2=O)C(=N[C@H]2CC[C@H](O)O[C@@H]2C)C=C(NC(=O)/C(C)=C\C(=O)[C@@H]2C[C@@H]2[C@@H](O)[C@H](C)[C@@H](O)[C@H](C)[C@H](OC(C)=O)[C@@H]1C)C4=O | 1.26 µM (active) | – |
| CSc1cccc(NC(=O)c2ccc(Cl)nc2)c1 | inactive | – |
| CCC/C=C(\CCC)C(NC(=O)c1cccs1)c1ccc(C(=O)OC)cc1 (stereo unspecified) | 1.26 µM (active) | – |
| c1ccc(-n2ncc3c2ncn2cnnc32)cc1 | inactive | – |
| COc1ccc(O)c(/C=N/NC(=O)CSc2nnc(C)n2-c2ccccc2)c1 | 7.94 µM (active) | – |
| O=C(NCC(=O)N(c1ccccc1)C(C(=O)NC1CCCC1)c1cccnc1)c1cccs1 (stereo unspecified) | 2 µM (active) | – |
| CCOCCCn1cnc2c([nH]c3cc(OC)ccc32)c1=O | inactive | – |
| O=C(NCc1cccnc1)[C@@H]1[C@@H](C(=O)O)[C@H]2CC[C@@H]1O2 | – | -23.9% [at 11.4 µM] (inactive) |
| Cc1ccc(COc2ccc(Br)cc2/C=N/O)cc1 | 7.94 µM (active) | – |
| CS(=O)(=O)Nc1ccc(Nc2c3ccccc3nc3ccccc23)cc1 | – | -25.8% [at 11.4 µM] (inactive) |
| CS(=O)(=O)Nc1cccc(-c2ccc3ncnc(Nc4ccc(F)cc4)c3c2)c1 | 7.94 µM (active) | – |
| O=C(NCCc1ccccc1)c1noc2c1CCc1ccccc1-2 | – | -2.2% [at 2.29 µM] (inactive) |
| COc1ccc(N2C(=O)CCC(C(=O)Nc3ccccn3)C2c2ccc(OC)c(OC)c2)cc1 (stereo unspecified) | 20 µM (active) | – |
| CO[C@H]1COC(=O)[C@H](C)NC(=O)C/C=C\[C@@H](C)[C@H](OC)COC(=O)[C@@H](OCc2ccccc2)/C=C\[C@@H]1C | – | -29.2% [at 11.4 µM] (inactive) |
| CCCCNC(=O)CCn1c(=S)[nH]c2cc3c(cc2c1=O)OCO3 | 3.98 µM (active) | – |
| COc1ncc2ncc(=O)n(C3CC3)c2n1 | inactive | – |
| CCCCn1c(SCC(=O)N2CCCC2)nc2c1c(=O)n(C)c(=O)n2C | 17.8 µM (active) | – |
| Cn1cccc1C(=O)N1CCC[C@@]2(CCN(c3ccncc3)C2)C1 | 1 µM (active) | – |
| C[N+]1(C)CCC(OC(=O)C(c2ccccc2)c2ccccc2)CC1 | inactive | – |

| SMILES | AC50 | activity, negative = inhibition |
| --- | --- | --- |
| Cc1cnc(CNc2ncnc3ccc(-c4ccc5c(c4)OCO5)cc23)cn1 | 2.51 µM (active) | – |
| COC(=O)[C@@]1(Cc2ccccc2)[C@H]2c3cc(C(=O)N4CCCC4)n(C)c3C[C@H]2CN1C(=O)c1ccccc1 | 3.98 µM (active) | – |
| CC(=O)NCCNc1cc(-c2ccccc2CN(C)C)ncn1 | inactive | – |
| O=C(O)c1ccc(C(=O)c2ccccc2C(=O)O)cc1C(=O)O | – | -0.636% [at 11.4 µM] (inactive) |
| O=C(O)[C@@H]1CCCNC1 | – | -0.161% [at 25.6 µM] (inactive) |
| FC(F)(F)c1ccccc1-c1nccc(NCCN2CCOCC2)n1 | 15.8 µM (active) | – |
| O=C1CC(c2ccccc2)Cc2nc(N3CCc4ccccc4C3)ncc21 (stereo unspecified) | – | 2.14% [at 2.29 µM] (inactive) |
| COC(=O)c1ccccc1NC(=O)c1ccc(F)cc1 | inactive | – |
| CC(C)Cn1c(N)c(C(=O)CSc2ccc3c(c2)OCCO3)c(=O)n(C)c1=O | 3.98 µM (active) | – |
| O=C(N/N=C/C1C(c2ccccc2)C1(Cl)Cl)c1cccc(Br)c1 (stereo unspecified) | 12.6 µM (active) | – |
| O=C(O)Cc1c(O)ccc2ccccc12 | – | -10.5% [at 11.4 µM] (inactive) |
| COC(=O)c1cc(NC(=O)CC2NC3CCCCC3NC2=O)cc(C(=O)OC)c1 (stereo unspecified) | 28.2 µM (active) | – |
| CCN1C(=O)[C@H]2[C@H]3[C@H](O)[C@H](O)C/C(=N/O[C@@H](C)c4cc(-c5c(C)cc(C)cc5C)no4)[C@@H]3CC[C@@H]2C1=O | 3.98 µM (active) | – |
| O=C(Nc1ccc(Nc2ccc3c(c2)C(=O)c2ccccc2C3=O)c2c1C(=O)c1ccccc1C2=O)c1ccccc1 | – | -7.98% [at 11.4 µM] (inactive) |
| COc1ccc2c(Cl)c(C(=O)NCCCn3ccnc3)sc2c1Cl | 0.501 µM (active) | – |
| CCOC(=O)Cc1csc(NC(=O)c2c(-c3c(Cl)cccc3Cl)noc2C)n1 | – | -21.4% [at 2.29 µM] (inactive) |
| NC(=O)/C(=N\OC(=O)c1ccco1)c1nc(-c2ccc(Br)cc2)cs1 | inactive | – |
| CCCCCNCc1cccc(Br)c1 | inactive | – |
| C[N+](C)(C)CCN(Cc1ccc(Cl)cc1)c1ccccn1 | inactive | – |
| COc1ccc([N+](=O)[O-])cc1NC(=S)NC(NC(=O)Cc1ccc(OC)c(OC)c1)C(Cl)(Cl)Cl (stereo unspecified) | 1.58 µM (active) | – |
| Cc1cccc(-c2noc(-c3cc4ccccc4oc3=O)n2)c1 | 8.91 µM (active) | – |
| COc1ccc(Oc2ncc3nc(CCc4ccccc4)c(=O)n(CCC#N)c3n2)cc1 | 1.58 µM (active) | – |
| CCCCc1c2ccccc2nc2[nH]c3ccccc3c12 | 15.8 µM (active) | – |

| SMILES | AC50 | activity, negative = inhibition |
| --- | --- | --- |
| Cc1ccccc1-c1nccc(-n2ccnc2)n1 | 1 µM (active) | – |
| CSCC[C@H](C=O)NC(=O)[C@H](CC(C)C)NC(=O)[C@H](CC(C)C)NC(C)=O (Ac-Leu-Leu-[dM]-aldehyde) | inactive | – |
| O=C(CCCCn1c(=O)c2ccccc2n(CC(=O)NC2CCCC2)c1=O)NC1CCCC1 | 5.01 µM (active) | – |
| CC(C)C12CN3CC(C(C)C)(CN(C1)C3c1ccco1)C2=O (stereo unspecified) | – | -2.45% [at 2.29 µM] (inactive) |
| CN1CCN(c2ncc3nc(-c4cccs4)c(=O)n(CCc4ccccc4)c3n2)CC1 | 20 µM (active) | – |
| COc1ccc(C(C(=O)NC2CCCCC2)N(C(=O)CCCC(=O)Nc2ccccn2)c2ccc3c(c2)OCCO3)cc1 (stereo unspecified) | 1.26 µM (active) | – |
| N#Cc1c(-c2cccs2)nc(SCC(=O)c2cccs2)[nH]c1=O | – | -3.29% [at 2.29 µM] (inactive) |
| COc1ccc(/C(O)=C2/C(=O)C(=O)N(CCCC(=O)O)C2c2ccc(OC)cc2)cc1 (stereo unspecified) | inactive | – |
| O=C(c1ccccc1)[C@H](Nc1ccc2ccccc2c1)c1ccccc1 | 3.16 µM (active) | – |
| COC(=O)[C@H](C)NC(=O)[C@@H](C)CO | – | -19.6% [at 11.4 µM] (inactive) |
| CCOC(=O)Nc1ccc(C(=O)Oc2ccccc2)c(O)c1 | inactive | – |
| CCOC(=O)c1cnn(-c2nc(-c3ccc(F)cc3)cs2)c1C(F)(F)F | inactive | – |
| C/C(=N/NS(=O)(=O)c1ccc(C)cc1)P(=O)(O)O | – | -8.75% [at 11.4 µM] (inactive) |
| COc1ccc(-n2c(=O)cnc3cnc(Oc4ccccc4)nc32)cc1 | 15.8 µM (active) | – |
| CCNc1nc(NCC)nc(ON=C(C)C)n1 | inactive | – |
| Cc1ccc(C(=O)Cn2nnc3c(sc4nc5c(c(-c6ccccc6)c43)CCC5)c2=O)cc1 | inactive | – |
| CN(Cc1ccco1)c1nc(-c2ccoc2)nc2ccccc12 | 25.1 µM (active) | – |
| C=CCNC(=O)c1ccc(Cn2c(=S)[nH]c3cc4c(cc3c2=O)OCO4)cc1 | 7.94 µM (active) | – |
| CO[C@]1(NC(=O)C2SC(=C(C(N)=O)C(=O)O)S2)C(=O)N2C(C(=O)O)=C(CSc3nnnn3C)CS[C@H]21 (stereo partly specified) | inactive | – |
| CCC/C=C(\CCC)C(NC(=O)C(C)(C)C)c1ccc(C(=O)OC)cc1 (stereo unspecified) | 10 µM (active) | – |
| Cc1ccc(S(=O)(=O)N2CCOCC2)cc1NC(=O)COC(=O)CCC(=O)c1cccs1 | 11.2 µM (active) | – |
| Cn1cc(-c2nc3cnc(Oc4ccccc4)nc3n(Cc3cccs3)c2=O)c2ccccc21 | inactive | – |
| CCOc1ncccc1C(=O)OCC(=O)Nc1cc(C)ccc1C | – | 0.451% [at 2.29 µM] (inactive) |

| SMILES | AC50 | activity, negative = inhibition |
| --- | --- | --- |
| Cc1nc(S(=O)(=O)NC2CCCCC2)c(C#N)c(C)c1Cl | 7.94 µM (active) | – |
| COC(=O)C1CSC(C(=O)OC)N1C(=O)Nc1ccccc1 (stereo unspecified) | inactive | – |
| O=C(Nc1ccccc1N1CCN(C(=O)c2ccc(Cl)cc2)CC1)c1cc(Br)ccc1Cl | 3.98 µM (active) | – |
| c1ccc(Nc2nc(-c3cccnc3)nc3ccccc23)cc1 | 12.6 µM (active) | – |
| O=C(c1ccncc1)N1CCC2(CC1)CN(c1cccc(-c3ccccc3)c1)C2 | 7.94 µM (active) | – |
| Cc1cnc(CNc2cc(-c3ccc(C(=O)N(C)C)cc3)ncn2)cn1 | inactive | – |
| CC(C)(C)NC(=O)CN(Cc1cccs1)C(=O)CCC(=O)Nc1nccs1 | 4.47 µM (active) | – |
| Cc1cc(Cl)ccc1OCC(=O)N/N=C1\CCCc2ccccc21 | 12.6 µM (active) | – |
| CN(CCc1ccccn1)c1ccc2c(c1)Cc1ccccc1-2 | 2.51 µM (active) | – |
| O=C(Oc1ccccc1)N1CCC2(CCCN(c3ccccn3)C2)CC1 | 25.1 µM (active) | – |
| O=C(Nc1ccc(Cl)cc1C(F)(F)F)c1ccc(Cl)cc1 | inactive | – |
| CSc1nc(Oc2ccc(F)cc2)c2ccccc2n1 | inactive | – |
| CCOc1ccc(N(C(C)C(=O)N/N=C(\C)c2cccc(NC(=O)c3ccccc3)c2)S(C)(=O)=O)cc1 (stereo unspecified) | – | -20.9% [at 2.29 µM] (inactive) |
| O=[N+]([O-])c1ccc(S(=O)(=O)Cc2ccccc2)c2nonc12 | – | -16.7% [at 11.4 µM] (inactive) |
| O=S(=O)(c1ccccc1)N1CCC[C@@]2(CCN(Cc3nccs3)C2)C1 | 3.16 µM (active) | – |
| C[C@@]12CCC(=O)C=C1CC[C@@H]1[C@@H]2[C@H](O)C[C@]2(C)[C@@H]1CC[C@]2(O)C(=O)CO | – | -8.94% [at 25.6 µM] (inactive) |
| Nc1ccccc1N=Nc1c(S(=O)(=O)O)cc2cc(S(=O)(=O)O)cc(O)c2c1O | – | -15.9% [at 11.4 µM] (inactive) |
| CC(C)CC(C(=O)NCC1CCCO1)N(C(=O)Cn1nnc(-c2ccc(F)cc2)n1)c1ccccc1F (stereo unspecified) | 14.1 µM (active) | – |
| O=C(O)c1cc(N=Cc2ccccc2O)cc(C(=O)O)c1 | – | -17.4% [at 11.4 µM] (inactive) |
| CC(C)[C@H](NC(=O)OCc1ccccc1)C(=O)N[C@H](C=O)Cc1ccccc1 (Cbz-Val-Phe-aldehyde) | 6.31 µM (active) | – |
| CCCC1C(=O)N(c2ccccc2)C1c1ccccc1 (stereo unspecified) | – | 1.96% [at 2.29 µM] (inactive) |
| C#CCCCO/N=C1/C[C@@H](O)[C@@H](O)[C@@H]2[C@@H]3C(=O)N(C4CCCCC4)C(=O)[C@H]3CC[C@@H]12 | 3.16 µM (active) | – |
